Screening results deposited in PubChem BioAssay by Center for Chemical Genomics, University of Michigan.
Rows were chosen to be rich in hits. Some 0.9% of all compounds tested hit in one or more screens of this group.
TAR Tat displ = HIV-1 TAR-Tat binding disruption. HIV-1 TAR RNA, Tat peptide displacement FRET; stronger effect = higher value. z-score (concentration not given with the values). 100,000 tested, 0.6% active; active means z-score of 3 or more in at least 2 runs
CDC25B CDK2 inh = human CDC25B-CDK2/CyclinA binding inhibition | P30305+P24941 | HTRF CDC25B-CDK2/CyclinA binding, anti-His/anti-Flag; stronger effect = higher value | z-score (concentration not given with the values) | 94,000 tested, 0.72% active | AID 1259370; in the data active means z-score above about 3.2
Hits are given with their value.

COc1cccc(Nc2cc(N3CCOCC3)c3noc4c3c2C(=O)c2ccccc2-4)c1 was read as TAR Tat displ inactive and CDC25B CDK2 inh inactive.
`CCOc1cc(C2C3=C(CCCC3=O)NC3=C2C(=O)CCC3)cc(Cl)c1O` gave TAR Tat displ inactive and CDC25B CDK2 inh 16.
Screening CCN1CCN(c2cc(Nc3ccc4c(c3)OCO4)c3c4c(onc24)-c2ccccc2C3=O)CC1 returned TAR Tat displ inactive and CDC25B CDK2 inh inactive.
Screening CCOc1c(N2CCC(c3cc(OC)ccc3OC)C2)c(=O)c1=O (stereo not given) returned TAR Tat displ inactive.
Screening c1ccc2c(C3Nc4cccc5cccc(c45)N3)cccc2c1 returned TAR Tat displ 8.22 and CDC25B CDK2 inh inactive.
`CCC(=O)Nc1ccc2c(c1)sc(=O)n2C` gave TAR Tat displ inactive.
`O=C1CC(c2ccccc2Cl)C2=C(CC(c3ccccc3Cl)CC2=O)N1` (stereo not given) gave TAR Tat displ 15 and CDC25B CDK2 inh inactive.
Screening Cc1onc(-c2ccccc2Cl)c1NC(=O)NNC(=O)c1c(-c2ccccc2)noc1C returned CDC25B CDK2 inh inactive.
`O=C(CN1C(=O)COc2ccc(S(=O)(=O)N3CCCCC3)cc21)N1CCOCC1` gave TAR Tat displ inactive.
Cc1c(C(=O)O)sc2ncnc(NC3CCCCC3)c12 was read as TAR Tat displ 5.98.
Screening Oc1ccc(-c2ccccc2)cc1Br returned TAR Tat displ inactive and CDC25B CDK2 inh inactive.
`CC1=NN(c2ccccc2)C(=O)/C1=C1/C(=O)N(c2ccccc2)N=C1C` gave CDC25B CDK2 inh inactive.
COc1ccccc1CNc1nc2ccccc2c2nc(-c3cccnc3)nn12 was read as TAR Tat displ inactive and CDC25B CDK2 inh inactive.
Screening CC(=O)Nc1ccc(-n2nncc2-c2ccco2)cc1 returned TAR Tat displ inactive.
For Cc1ccc(C2CC(=O)C3=C(C2)Nc2ccccc2NC3c2ccc(C)o2)cc1 (stereo not given) the results were TAR Tat displ inactive and CDC25B CDK2 inh inactive.
N#CC1=C2SCN(CCN3CCOCC3)CN2C(=O)CC1c1ccc(F)cc1 (stereo not given) was read as TAR Tat displ inactive and CDC25B CDK2 inh inactive.
`O=C1NC(c2cccc(O)c2)c2c1n[nH]c2-c1ccco1` (stereo not given) gave TAR Tat displ inactive and CDC25B CDK2 inh inactive.
`Cc1c(C(=O)Cn2ccnc2)sc2ccc(Cl)cc12` gave CDC25B CDK2 inh 14.
For CNC(=S)Nc1ccc(F)cc1 the results were CDC25B CDK2 inh inactive.
Screening COc1ccc(Br)cc1C1CC(=O)N2CN(C)CSC2=C1C#N (stereo not given) returned TAR Tat displ inactive and CDC25B CDK2 inh inactive.
For CCN(CC)c1ccc(NC(=O)CSc2ccsc2[N+](=O)[O-])c(C)c1 the results were TAR Tat displ 12 and CDC25B CDK2 inh inactive.
For O=S(=O)(c1ccc2[nH]c3c(c2c1)CCCC3)N1CCCCC1 the results were TAR Tat displ inactive.
Screening COc1ccccc1/C=C/c1nc(C#N)c(N2CCNCC2)o1 returned TAR Tat displ inactive and CDC25B CDK2 inh 9.59.
`CC(C)(C)c1ccc(C(=O)Nc2ccc(C(F)(F)F)cc2)s1` gave CDC25B CDK2 inh inactive.
COc1ccc(-c2nc3c(c(=O)[nH]2)Cc2cc(Br)cc(OC)c2O3)cc1O was read as TAR Tat displ inactive and CDC25B CDK2 inh inactive.
`Cc1ccc(-n2c(C)c3c(C)nn4cc(C)cc4c3c2C)cc1` gave CDC25B CDK2 inh inactive.
Screening COc1ccc2nc(Nc3sc4c(c3C(N)=O)CCCC4)sc2c1 returned TAR Tat displ inactive and CDC25B CDK2 inh 4.3.
Screening COc1ccc(-c2cc(OC(=O)c3cccc(Br)c3)c3c(C)oc(C)c3c(=O)c2)cc1 returned TAR Tat displ inactive and CDC25B CDK2 inh inactive.
Fc1ccc(NC(=S)Nc2ccc3cn[nH]c3c2)cc1 was read as CDC25B CDK2 inh 20.1.
Screening Cc1ccc(C)c(S(=O)(=O)c2nnn3c2nc(N)c2sccc23)c1 returned TAR Tat displ inactive.
`COc1ccc2c(c1)Cc1sc(NC(=O)c3ccc(Br)cc3)nc1-2` gave TAR Tat displ inactive and CDC25B CDK2 inh 18.
Screening Cn1c(=O)n(C)c2cc(S(=O)(=O)NCC(=O)O)ccc21 returned TAR Tat displ inactive and CDC25B CDK2 inh inactive.
Screening CCOC(=O)c1nn(-c2ccccc2)c(=O)cc1NC1CCCCC1 returned TAR Tat displ inactive.
For C1=C(c2ccc3c(c2)c2c4n3CCNC4CCC2)CCC1 (stereo not given) the results were CDC25B CDK2 inh 14.
`N#Cc1nc(-c2ccc(S(=O)(=O)N3CCc4ccccc4C3)cc2)oc1NCCCn1ccnc1` gave TAR Tat displ inactive and CDC25B CDK2 inh 10.7.
Cc1n[nH]c(C)c1CC(=O)NCCC1=CCCCC1 was read as TAR Tat displ inactive.
O=C(O)c1cc(N2C(=O)c3c(Cl)c(Cl)c(Cl)c(Cl)c3C2=O)ccc1Cl was read as CDC25B CDK2 inh 8.58.
Screening O=C1CC(c2ccco2)Cc2[nH]c(=O)c(-c3nc(-c4cccc(Cl)c4)cs3)cc21 (stereo not given) returned TAR Tat displ inactive and CDC25B CDK2 inh inactive.
`O=C(c1cnn2cc(Br)cnc12)N1CCCC1c1ccccc1F` (stereo not given) gave TAR Tat displ inactive and CDC25B CDK2 inh inactive.
For Cc1ccc2c(=O)cc(C(=O)N(Cc3ccc(C(C)(C)C)cc3)C3CCS(=O)(=O)C3)oc2c1C (stereo not given) the results were TAR Tat displ inactive and CDC25B CDK2 inh inactive.
Screening O=C1CC(c2ccccc2F)C2=C(CC(c3ccccc3Cl)CC2=O)N1 (stereo not given) returned TAR Tat displ inactive and CDC25B CDK2 inh inactive.
Screening COc1cccc(-c2cc3nc(-c4ccccc4)cc(=O)n3[nH]2)c1 returned CDC25B CDK2 inh inactive.
CCc1ccc(NC(=O)CSc2nc(-c3ccc4c(c3)OCO4)nc3cc(=O)[nH]n23)cc1 was read as TAR Tat displ inactive.
For C=CCn1c(=O)n(Cc2ccccc2)c(=O)c2cc3c(nc21)CC(C)(C)OC3 the results were TAR Tat displ inactive and CDC25B CDK2 inh inactive.
Screening O=C(NCc1ccc(F)cc1)NCc1cccn1Cc1ccc(Cl)cc1 returned TAR Tat displ inactive.
Cn1c(C(=O)O)ccc1S(=O)(=O)NCc1ccco1 was read as CDC25B CDK2 inh inactive.
For O=c1cc(-c2ccccc2)oc2ccc(-c3nn[nH]n3)cc12 the results were CDC25B CDK2 inh inactive.
Screening CSc1ccc(-c2nc3c[n+](CC(N)=O)ccn3c2NC2CCCC2)cc1 returned TAR Tat displ inactive and CDC25B CDK2 inh inactive.
CCOC(=O)C1CCCN(c2cc(NCC(C)C)c3c4c(onc24)-c2ccccc2C3=O)C1 (stereo not given) was read as TAR Tat displ inactive and CDC25B CDK2 inh inactive.
O=C(Nc1ccc2snnc2c1)NC1CCCCC1 was read as TAR Tat displ inactive and CDC25B CDK2 inh inactive.
CC(C)COc1ccc2c(c1)c1c3n2CCNC3CCC1 (stereo not given) was read as CDC25B CDK2 inh inactive.
Screening CSc1nc2c(c(Nc3ccc(O)c(C(=O)O)c3)n1)CCC2 returned TAR Tat displ 18 and CDC25B CDK2 inh inactive.
